About 79,000 compounds went through this panel and 15% of them were active in at least one assay; those are over-represented in the sample as a whole. Unmarked numbers belong to inactive results. Activity calls are given as the source filed them. Cut-off read from the data, not from the text of the source: active = growth inhibition above about 70%; inactive = the rest.
Experiment: NCI Yeast Anticancer Drug Screen. Data for the wt1 strain (AID 149);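 note: 0% = growth of vehicle-treated wt1 cultures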
Conditions: S. cerevisiae wt1 strain (SPY 50644) growth inhibition, hits give high values
Method: Growth inhibition of yeast strains with defined genetic alterations is measured as a screen for potential anti-cancer activity. Selected strains with alterations in DNA damage repair or cell cycle control were exposed to compounds and growth inhibition was measured relative to vehicle treated controls. The strain used in this assay is wt1

SMILES	growth inhibition (at 1.2 µM) [%]	growth inhibition (at 3.7 µM) [%]	growth inhibition (at 11.0 µM)	growth inhibition (at 33.0 µM)	growth inhibition (at 100.0 µM)
CNc1nc(C)nc2c1cnn2-c1ccc([N+](=O)[O-])cc1	3	1	13%	12%	15%
Nc1nc(N)c2c(n1)CCC(S(=O)(=O)c1ccc3ccccc3c1)C2 (stereo not given)	-2	14	12%	19%	15%
O=c1ccc(N=Nc2ccccc2)ccc1O	16	56	97% (active)	99% (active)	97% (active)
O=C1c2c(O)cccc2-c2nn(CCNCCO)c3ccc(NCCNCCO)c1c23	8	-2	11%	2%	-4%
CCCCCCCCCCCCCC(=O)OC(C)CCC1CCCO1 (stereo not given)	-3	-2	-1%	-1%	-3%
NCc1c(O)ccc2ccccc12	8	11	27%	90% (active)	99% (active)
O=S1(=O)c2ccccc2N=C(c2ccccc2Cl)CC1c1ccc(F)cc1 (stereo not given)	0	-4	25%	36%	8%
O=NN(CCCl)C(=O)NCCCl	-1	-2	-1%	0%	-16%

From PubChem BioAssay (NCI)
